Assays:
Assay in all cases: log2 ratio of Biotin-Ahx-Ub-VS probe labelling (fragment/DMSO); higher = less target engagement (more negative = stronger competition), active = hit call of the paper (q ≤ 0.05, log2 ratio ≤ -1)
Conditions in all cases: compound concentration: 200 uM; treatment time: 3 h
[1] = target: USP34 (UniProt Q70CQ2)
Summary of the method: (§1)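 Average log2 ratios of fragment over vehicle were obtained by unpaired t-test from global-median-normalised Spectronaut label-free quantities. Proteins with ≥2 unique peptides were included. HEK293T lysate (495 µg per sample) was treated in triplicate with fragment at 200 µM or vehicle for 3 h, then with Biotin-Ahx-Ub-VS at 0.5 µM final for 1 h, and labelled DUBs were NeutrAvidin-enriched and run by diaPASEF LC-MS/MS.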

[2] = target: T1, USP36 (UniProt Q9P275)
T1 sequence (whole entry): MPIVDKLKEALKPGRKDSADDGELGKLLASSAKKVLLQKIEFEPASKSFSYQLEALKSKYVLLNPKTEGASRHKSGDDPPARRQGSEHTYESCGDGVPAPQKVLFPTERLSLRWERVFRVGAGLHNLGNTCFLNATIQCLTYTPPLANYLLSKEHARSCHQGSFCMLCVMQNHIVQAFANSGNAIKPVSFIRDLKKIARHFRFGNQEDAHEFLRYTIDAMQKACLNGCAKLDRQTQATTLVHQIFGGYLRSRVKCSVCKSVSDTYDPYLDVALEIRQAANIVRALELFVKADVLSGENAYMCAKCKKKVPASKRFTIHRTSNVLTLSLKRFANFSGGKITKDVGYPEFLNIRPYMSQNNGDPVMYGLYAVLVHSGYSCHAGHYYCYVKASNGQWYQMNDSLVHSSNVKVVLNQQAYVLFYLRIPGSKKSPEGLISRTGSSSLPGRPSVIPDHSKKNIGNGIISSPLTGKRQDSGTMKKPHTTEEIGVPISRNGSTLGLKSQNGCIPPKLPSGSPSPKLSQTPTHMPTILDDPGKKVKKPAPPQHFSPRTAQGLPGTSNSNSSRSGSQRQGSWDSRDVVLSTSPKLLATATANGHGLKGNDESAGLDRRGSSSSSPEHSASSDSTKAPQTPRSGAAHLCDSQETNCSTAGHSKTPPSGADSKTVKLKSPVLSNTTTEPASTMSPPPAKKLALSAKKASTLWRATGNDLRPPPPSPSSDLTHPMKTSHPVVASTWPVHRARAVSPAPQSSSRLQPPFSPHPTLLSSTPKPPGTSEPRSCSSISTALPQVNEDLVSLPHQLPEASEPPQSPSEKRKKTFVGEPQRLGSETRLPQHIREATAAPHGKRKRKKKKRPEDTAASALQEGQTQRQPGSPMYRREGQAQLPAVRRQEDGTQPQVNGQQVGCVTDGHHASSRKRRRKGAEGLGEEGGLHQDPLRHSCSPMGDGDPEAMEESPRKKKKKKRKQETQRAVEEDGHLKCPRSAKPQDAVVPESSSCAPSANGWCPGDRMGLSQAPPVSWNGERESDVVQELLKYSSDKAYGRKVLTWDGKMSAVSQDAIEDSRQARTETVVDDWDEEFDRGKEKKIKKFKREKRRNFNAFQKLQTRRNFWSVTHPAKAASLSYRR
Summary of the method: as §1

[3] = target: T2, USP38 (UniProt Q8NB14)
T2 sequence (whole entry): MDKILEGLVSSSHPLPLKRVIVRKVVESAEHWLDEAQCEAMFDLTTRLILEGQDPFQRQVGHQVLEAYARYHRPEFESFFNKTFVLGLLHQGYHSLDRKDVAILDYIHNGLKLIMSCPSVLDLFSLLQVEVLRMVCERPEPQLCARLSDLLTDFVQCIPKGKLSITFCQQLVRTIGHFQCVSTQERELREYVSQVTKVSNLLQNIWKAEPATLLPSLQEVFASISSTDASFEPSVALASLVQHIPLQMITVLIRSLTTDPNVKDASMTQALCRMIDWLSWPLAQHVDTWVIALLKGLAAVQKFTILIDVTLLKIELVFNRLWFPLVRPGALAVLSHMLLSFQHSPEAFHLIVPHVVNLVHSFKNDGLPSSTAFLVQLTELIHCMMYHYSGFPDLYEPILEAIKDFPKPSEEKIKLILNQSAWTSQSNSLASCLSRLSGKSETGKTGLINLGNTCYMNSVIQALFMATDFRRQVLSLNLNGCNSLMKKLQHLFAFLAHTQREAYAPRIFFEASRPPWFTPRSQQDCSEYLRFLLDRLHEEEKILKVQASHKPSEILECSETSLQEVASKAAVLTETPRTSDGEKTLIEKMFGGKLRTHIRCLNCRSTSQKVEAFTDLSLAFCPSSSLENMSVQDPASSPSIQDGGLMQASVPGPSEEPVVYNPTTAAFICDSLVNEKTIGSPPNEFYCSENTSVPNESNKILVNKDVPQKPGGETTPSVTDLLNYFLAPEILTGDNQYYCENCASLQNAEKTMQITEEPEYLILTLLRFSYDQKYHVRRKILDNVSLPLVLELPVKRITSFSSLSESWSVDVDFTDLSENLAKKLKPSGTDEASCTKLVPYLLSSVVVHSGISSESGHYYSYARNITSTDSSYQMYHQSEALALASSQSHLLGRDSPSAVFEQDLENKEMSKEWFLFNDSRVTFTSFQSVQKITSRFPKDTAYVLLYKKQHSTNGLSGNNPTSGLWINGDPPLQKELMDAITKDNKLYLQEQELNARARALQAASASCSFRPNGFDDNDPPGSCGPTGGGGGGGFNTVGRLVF
Summary of the method: as §1

[4] = target: T3, USP39 (UniProt Q53GS9)
T3 sequence (whole entry): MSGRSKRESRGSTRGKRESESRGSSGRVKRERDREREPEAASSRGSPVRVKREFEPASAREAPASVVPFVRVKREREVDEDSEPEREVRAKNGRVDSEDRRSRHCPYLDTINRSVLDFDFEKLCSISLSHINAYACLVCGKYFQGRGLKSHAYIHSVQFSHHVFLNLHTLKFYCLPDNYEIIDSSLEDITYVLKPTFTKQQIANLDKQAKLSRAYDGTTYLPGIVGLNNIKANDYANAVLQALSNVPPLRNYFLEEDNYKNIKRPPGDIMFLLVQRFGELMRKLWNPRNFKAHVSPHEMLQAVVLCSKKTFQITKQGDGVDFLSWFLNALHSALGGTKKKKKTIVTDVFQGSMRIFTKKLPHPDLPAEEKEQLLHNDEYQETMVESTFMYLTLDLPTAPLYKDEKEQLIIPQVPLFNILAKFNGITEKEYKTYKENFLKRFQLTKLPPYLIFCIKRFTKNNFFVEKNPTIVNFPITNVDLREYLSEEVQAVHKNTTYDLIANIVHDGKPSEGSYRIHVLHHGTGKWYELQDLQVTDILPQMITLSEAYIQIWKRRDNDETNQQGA
Summary of the method: as §1

[5] = target: T4, USP4 (UniProt Q13107)
T4 sequence (whole entry): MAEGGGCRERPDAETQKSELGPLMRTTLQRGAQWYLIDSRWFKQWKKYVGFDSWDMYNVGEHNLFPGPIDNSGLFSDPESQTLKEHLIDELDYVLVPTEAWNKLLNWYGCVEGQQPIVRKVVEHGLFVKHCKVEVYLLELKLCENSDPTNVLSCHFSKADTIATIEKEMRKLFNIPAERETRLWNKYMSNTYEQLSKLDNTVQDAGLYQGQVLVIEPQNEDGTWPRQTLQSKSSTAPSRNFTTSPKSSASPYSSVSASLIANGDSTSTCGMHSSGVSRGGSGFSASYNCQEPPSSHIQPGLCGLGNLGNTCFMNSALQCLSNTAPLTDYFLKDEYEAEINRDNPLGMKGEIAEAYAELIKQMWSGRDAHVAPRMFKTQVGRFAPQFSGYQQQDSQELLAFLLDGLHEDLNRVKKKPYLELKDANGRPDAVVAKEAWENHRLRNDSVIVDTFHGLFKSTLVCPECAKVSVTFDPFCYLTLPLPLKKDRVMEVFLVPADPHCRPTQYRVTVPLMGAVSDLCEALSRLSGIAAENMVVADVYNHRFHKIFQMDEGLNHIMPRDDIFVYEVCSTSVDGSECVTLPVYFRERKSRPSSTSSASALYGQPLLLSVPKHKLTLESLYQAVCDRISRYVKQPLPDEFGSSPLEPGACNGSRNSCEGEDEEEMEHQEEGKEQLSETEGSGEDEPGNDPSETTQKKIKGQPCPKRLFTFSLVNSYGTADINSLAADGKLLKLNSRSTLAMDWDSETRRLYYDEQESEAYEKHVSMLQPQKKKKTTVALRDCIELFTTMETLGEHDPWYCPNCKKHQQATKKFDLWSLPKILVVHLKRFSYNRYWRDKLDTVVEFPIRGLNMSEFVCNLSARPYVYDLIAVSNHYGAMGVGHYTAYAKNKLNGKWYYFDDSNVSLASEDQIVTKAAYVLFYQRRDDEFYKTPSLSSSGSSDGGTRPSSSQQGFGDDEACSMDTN
Summary of the method: as §1

Measured: log2 ratio of Biotin-Ahx-Ub-VS probe labelling

Chain of USP34 (Q70CQ2 whole entry, the tested form may be a part): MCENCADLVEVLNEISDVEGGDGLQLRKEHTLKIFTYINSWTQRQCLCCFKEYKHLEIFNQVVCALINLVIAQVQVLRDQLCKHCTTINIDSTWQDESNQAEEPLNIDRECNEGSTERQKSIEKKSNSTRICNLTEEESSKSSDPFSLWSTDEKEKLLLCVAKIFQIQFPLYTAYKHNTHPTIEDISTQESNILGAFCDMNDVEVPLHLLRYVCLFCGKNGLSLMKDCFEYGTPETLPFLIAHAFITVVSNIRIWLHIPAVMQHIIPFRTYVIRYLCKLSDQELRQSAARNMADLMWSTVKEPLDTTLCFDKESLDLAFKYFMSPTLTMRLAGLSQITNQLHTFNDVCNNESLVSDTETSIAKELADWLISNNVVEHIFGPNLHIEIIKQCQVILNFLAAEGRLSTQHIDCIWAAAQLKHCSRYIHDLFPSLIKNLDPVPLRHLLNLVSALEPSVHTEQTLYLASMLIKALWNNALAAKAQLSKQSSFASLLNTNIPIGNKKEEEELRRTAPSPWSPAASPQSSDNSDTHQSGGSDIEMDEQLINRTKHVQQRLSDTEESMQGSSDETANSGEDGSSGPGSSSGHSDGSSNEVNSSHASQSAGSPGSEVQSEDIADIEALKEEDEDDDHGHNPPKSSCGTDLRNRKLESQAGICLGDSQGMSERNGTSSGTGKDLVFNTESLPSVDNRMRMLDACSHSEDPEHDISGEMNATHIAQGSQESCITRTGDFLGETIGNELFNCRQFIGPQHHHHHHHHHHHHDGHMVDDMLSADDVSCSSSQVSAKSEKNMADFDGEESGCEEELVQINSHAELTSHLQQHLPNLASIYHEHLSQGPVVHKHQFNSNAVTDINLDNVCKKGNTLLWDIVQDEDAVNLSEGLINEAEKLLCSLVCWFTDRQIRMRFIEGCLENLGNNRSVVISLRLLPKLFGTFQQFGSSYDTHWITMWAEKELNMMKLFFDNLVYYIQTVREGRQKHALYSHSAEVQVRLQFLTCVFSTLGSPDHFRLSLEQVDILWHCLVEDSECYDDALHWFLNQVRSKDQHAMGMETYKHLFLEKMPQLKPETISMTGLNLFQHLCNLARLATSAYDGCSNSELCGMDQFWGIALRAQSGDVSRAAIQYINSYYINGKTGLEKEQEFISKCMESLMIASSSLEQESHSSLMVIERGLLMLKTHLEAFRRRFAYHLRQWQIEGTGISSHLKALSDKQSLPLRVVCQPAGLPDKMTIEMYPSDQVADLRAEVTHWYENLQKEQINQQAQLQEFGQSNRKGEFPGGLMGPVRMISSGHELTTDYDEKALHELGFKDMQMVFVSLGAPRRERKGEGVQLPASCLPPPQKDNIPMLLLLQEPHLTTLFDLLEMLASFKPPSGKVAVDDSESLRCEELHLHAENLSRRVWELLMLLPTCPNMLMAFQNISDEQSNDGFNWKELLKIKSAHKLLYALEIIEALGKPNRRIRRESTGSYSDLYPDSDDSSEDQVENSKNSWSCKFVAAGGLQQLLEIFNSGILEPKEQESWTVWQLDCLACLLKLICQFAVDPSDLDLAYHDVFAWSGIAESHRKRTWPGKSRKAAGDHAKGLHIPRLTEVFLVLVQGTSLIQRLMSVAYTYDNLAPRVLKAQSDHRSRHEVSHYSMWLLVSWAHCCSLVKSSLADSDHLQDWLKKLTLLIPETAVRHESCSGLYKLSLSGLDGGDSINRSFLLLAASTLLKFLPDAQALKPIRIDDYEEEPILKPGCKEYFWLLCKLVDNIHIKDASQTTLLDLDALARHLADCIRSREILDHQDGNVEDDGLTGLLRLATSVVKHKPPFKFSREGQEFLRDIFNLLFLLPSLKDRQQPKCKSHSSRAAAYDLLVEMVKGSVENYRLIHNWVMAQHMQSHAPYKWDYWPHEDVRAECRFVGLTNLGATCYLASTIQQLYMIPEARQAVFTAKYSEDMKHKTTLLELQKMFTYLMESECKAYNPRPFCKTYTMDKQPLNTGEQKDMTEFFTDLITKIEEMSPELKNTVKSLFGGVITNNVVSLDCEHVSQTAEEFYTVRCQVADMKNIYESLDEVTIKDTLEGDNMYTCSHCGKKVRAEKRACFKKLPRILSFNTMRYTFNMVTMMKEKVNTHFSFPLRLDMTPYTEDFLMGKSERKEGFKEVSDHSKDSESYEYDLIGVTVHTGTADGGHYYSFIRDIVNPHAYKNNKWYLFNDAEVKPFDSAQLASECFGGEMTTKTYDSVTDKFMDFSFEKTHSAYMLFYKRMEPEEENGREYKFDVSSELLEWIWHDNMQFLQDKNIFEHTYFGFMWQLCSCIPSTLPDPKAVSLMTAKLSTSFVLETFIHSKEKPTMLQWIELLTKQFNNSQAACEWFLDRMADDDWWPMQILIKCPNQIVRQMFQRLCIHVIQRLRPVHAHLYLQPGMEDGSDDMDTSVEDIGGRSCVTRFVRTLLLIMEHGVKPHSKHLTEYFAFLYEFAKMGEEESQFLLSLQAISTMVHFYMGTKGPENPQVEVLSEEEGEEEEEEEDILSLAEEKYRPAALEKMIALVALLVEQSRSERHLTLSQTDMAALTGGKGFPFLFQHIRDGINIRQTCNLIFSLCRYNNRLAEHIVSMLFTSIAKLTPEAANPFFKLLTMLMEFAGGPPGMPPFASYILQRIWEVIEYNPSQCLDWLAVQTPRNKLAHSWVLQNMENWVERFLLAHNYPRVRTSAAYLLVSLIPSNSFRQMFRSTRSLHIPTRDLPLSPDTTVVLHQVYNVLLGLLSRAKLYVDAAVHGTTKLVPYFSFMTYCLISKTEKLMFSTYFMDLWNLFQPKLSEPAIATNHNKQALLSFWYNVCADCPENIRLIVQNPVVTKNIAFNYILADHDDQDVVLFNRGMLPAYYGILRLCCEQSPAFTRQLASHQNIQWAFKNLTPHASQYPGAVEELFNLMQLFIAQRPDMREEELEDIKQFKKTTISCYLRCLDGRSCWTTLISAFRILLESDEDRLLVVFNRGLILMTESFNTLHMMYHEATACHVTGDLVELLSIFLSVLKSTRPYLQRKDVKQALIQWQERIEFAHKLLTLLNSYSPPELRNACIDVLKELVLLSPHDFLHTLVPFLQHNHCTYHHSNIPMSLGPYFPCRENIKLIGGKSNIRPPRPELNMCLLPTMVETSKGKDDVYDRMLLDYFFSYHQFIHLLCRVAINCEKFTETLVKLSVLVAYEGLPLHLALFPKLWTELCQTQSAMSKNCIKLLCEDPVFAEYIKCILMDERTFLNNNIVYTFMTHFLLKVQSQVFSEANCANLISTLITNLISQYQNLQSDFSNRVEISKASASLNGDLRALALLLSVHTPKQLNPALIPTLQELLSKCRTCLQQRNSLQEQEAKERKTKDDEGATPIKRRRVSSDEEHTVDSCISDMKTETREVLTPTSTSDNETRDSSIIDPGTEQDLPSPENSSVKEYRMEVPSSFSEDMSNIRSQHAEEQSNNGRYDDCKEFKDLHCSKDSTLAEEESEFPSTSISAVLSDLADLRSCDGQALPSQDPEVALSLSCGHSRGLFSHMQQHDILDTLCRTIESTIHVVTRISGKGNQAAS

CS(=O)(=O)N1CCCN(C(=O)CCl)CC1
inactive: [1] -0.016 | [2] -0.255 | [3] -0.0208 | [4] 0.0871 | [5] -0.0865
